From PubChem BioAssay (NCI)
The panel holds about 83,000 compounds, 20% with a hit somewhere; the sample as a whole holds those more often.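 Method: cells in 96-well plates; compound added at one concentration; 48 h incubation; percent growth measured; values under 10 scored active.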 Values without a mark were called inactive. The source made the active and inactive calls.

Tests used:
Assay in all cases: NCI-60 one-dose screen, 48 h (100 = growth as untreated, 0 = no growth, -100 = all killed)
Details in all cases: 10 µM unless noted
[1] = tested on: SK-MEL-2 melanoma
[2] = tested on: EKVX NSCLC
[3] = tested on: UO-31 renal
[4] = tested on: TK-10 renal
[5] = tested on: A498 renal
[6] = tested on: CCRF-CEM leukemia
[7] = tested on: MOLT-4 leukemia
[8] = tested on: ACHN renal
[9] = tested on: CAKI-1 renal
[10] = tested on: SN12C renal

Row | SMILES | growth [1] | growth [2] | growth [3] | growth [4] | growth [5] | growth [6] | growth [7] | growth [8] | growth [9] | growth [10] [%]
1 | Cc1cc(-c2ccccc2)cc(SC#N)[n+]1[O-] | 49.1% | 26.2% | 40.4% | 55.9% | 67.7% | 6.22% (active) | 10.1% | – | – | –
2 | Cc1ccc(S(=O)(=O)Nc2sccc2-c2nc(-c3ccccc3)no2)cc1 | 91.6% | 94.2% | 70.4% | 103% | 96.3% | 92.1% | 98% | 89.9% | 81.3% | –
3 | Cc1csc(NC(=O)c2sc3nc(-c4cccs4)ccc3c2N)n1 | 87.2% | – | 88% | 118% | 77.3% | 70.3% | 57.6% | 110% | 102% | 98
4 | COc1ccc(OC)c(/C=C2\COc3ccc(O)cc3C2=O)c1 | 100% | 103% | 86.6% | – | 100% | 5.83% (active) | 64.9% | 78.9% | 95.7% | –
5 | CC(C)(O)c1cccc(F)c1 | 124% | 92% | 88.7% | 109% | 97% | -41.6% (active) | 107% | 99.1% | 101% | –
6 | O=C1N(c2ccccc2)C(=S)N[C@]12[C@H](c1ccccc1)C1CCCN1[C@]21C(=O)NC2C=CC(Cl)=C[C@H]21 (stereo partly drawn) | 91% | 100% | 71.3% | 113% | 107% | 77.6% | 79% | – | – | –
7 | COc1ccc(NC(=O)c2cccc(-c3cc(=O)c4c(O)c(OC)c(OC)cc4o3)c2)cc1 | 83.4% | – | 93.4% | 105% | 83.8% | 84% | 103% | 83.6% | 93.6% | 84.3
8 | CCCCC1COc2cccc3c(SCC(=O)N(C)c4cccc(Cl)c4)cc[n+]1c23 (stereo not drawn) | 105% | 113% | 90.7% | 110% | 106% | 105% | 109% | 101% | 102% | –
9 | CCCCn1c(=O)[nH]c(N)c(C(c2ccc(F)cc2)c2c(N)[nH]c(=O)n(CCCC)c2=O)c1=O | 58.6% | 69.3% | 103% | 68.3% | 90.1% | 58% | 29.8% | 92.7% | 100% | –
10 | O=[N+]([O-])c1ccc(-c2cc3c(Nc4ccc(Sc5nc6ccccc6s5)c(Cl)c4)ncnc3s2)cc1 | 46.7% | 39.7% | 43.4% | 48.2% | -0.884% (active) | – | 23.7% | 34.4% | – | –
11 | COc1ccc(-c2nc3sc4c(c3c(=O)[nH]2)CCCC4)c2ccccc12 | 29.4% | – | 24.8% | 38.3% | -24.4% (active) | 12.5% | 14.2% | -32.5% (active) | 9.7% (active) | 36.2
12 | Clc1ccc(-c2nc(NCCc3ccccc3)nc3c(NCCc4ccccc4)cnn23)cc1 | 79.6% | 79.5% | 86.7% | 60.1% | 71.4% | 82.6% | 89.1% | – | – | –
13 | CCOC(=O)c1c(C)nc2c(c1N)/C(=C/c1ccc(OC)cc1)C(=O)N2Cc1ccc(F)cc1 | -27.5% (active) | 9.23% (active) | -38.4% (active) | -70.8% (active) | -44.2% (active) | -5.4% (active) | 1.64% (active) | – | – | –
14 | CC(C)CCC[C@@H](C)[C@H]1CCC2C3=CCC4C(=O)C=CC(=O)C4C3CC[C@@]21C (stereo partly drawn) | -16.4% (active) | -10% (active) | -67.9% (active) | -36.6% (active) | -6.21% (active) | 17% | 10.4% | 4.54% (active) | -56.3% (active) | –
15 | C/C(=N\NC(=O)Cn1c(-c2ccc(S(C)(=O)=O)cc2)nc2cc(Cl)ccc21)c1ccc(Cl)cc1 | 91.1% | 76.6% | 62.7% | 101% | 89.8% | – | 61.5% | 85.8% | 74% | –
